We go through 40 sequences from the OligoGym collection.
Further: reference of the scale not given here.

The target of one experiment is LYPD3. In words: pooled miR-30 sensor sort-seq; sequence = guide strand. Conditions: shRNA.
Sequence ACTGTCTTCATCTTGTTCGGGG returned a sensor-assay potency score (higher = more potent) of 0.213. TAGAAGTGGTGACAGATGTGGT gave a sensor-assay potency score (higher = more potent) of -0.342. With TTCACTGTCTTCATCTTGTTCG, the sensor-assay potency score (higher = more potent) was 0.494. Sequence TTGCCGTCGAAGCAGCCCTTGT returned a sensor-assay potency score (higher = more potent) of -1.63. In the case of TCATCCTGGACACAGCCCCGGA, the sensor-assay potency score (higher = more potent) is -1.53. With TTGTAGACATGATCGCTGGCGT, the sensor-assay potency score (higher = more potent) was -0.346. Regarding TCTGCTTTCTGCACGCAGCTGT, the sensor-assay potency score (higher = more potent) was 0.703. The sequence TGCACTCTCATTACCTGCCGGG displayed a sensor-assay potency score (higher = more potent) of -0.389. TTGAGCTTGGCGTTGCAGCGAT came in with a sensor-assay potency score (higher = more potent) of -0.598.

The next experiment deals with LYZL6. The experiment is described as above. Conditions: shRNA.
TTTAGGGCAAGAAAGCTGCTGA yielded a sensor-assay potency score (higher = more potent) of -0.16. On to ATAATCGTTGCACCAGTAGTGG, for which the sensor-assay potency score (higher = more potent) was -0.825.

The sequence TATGTTGAACTTGCTTTCCACA had a sensor-assay potency score (higher = more potent) of -1.04. Take AACAGTGCAACCTCCATTCTAC: the sensor-assay potency score (higher = more potent) was -0.122. In turn, TTGATATGTTGAACTTGCTTTC had a sensor-assay potency score (higher = more potent) of -0.485. ATCTTTGATATGTTGAACTTGC came in with a sensor-assay potency score (higher = more potent) of -0.0692. The same measure, in the same setting: the figure for TCAGCAGATCTTGACAGTCTAC is -0.859; for TATCTTTGATATGTTGAACTTG it is -0.231. On to TTGCTTTCCACAAAAGCCAGGC, for which the sensor-assay potency score (higher = more potent) is -0.197. The sequence CAGATCTTGACAGTCTACGTGG yielded a sensor-assay potency score (higher = more potent) of -1.04. TTTGATATGTTGAACTTGCTTT displayed a sensor-assay potency score (higher = more potent) of 0.0932. In the case of TAATCGTTGCACCAGTAGTGGC, the sensor-assay potency score (higher = more potent) was -1.43.

Another experiment deals with LZTR1. The experiment is described as above. Conditions: shRNA.
Regarding TCATTGAGCATGGTCTTCCCAT, the sensor-assay potency score (higher = more potent) was -0.632. For the sequence TTCATCTCCAGGTTCTGCTTGC, the sensor-assay potency score (higher = more potent) came out at 0.0647. For TTGGAGACCTTGGTGAACTGGT, the sensor-assay potency score (higher = more potent) was 0.248. Consider TATGATGTCCAGCAGCAGCTGC, for which the sensor-assay potency score (higher = more potent) is -0.965.

Sequence AATACAAACATCTTGTCCCGGC gave a sensor-assay potency score (higher = more potent) of -0.355. As to TATTTGATCTTGTCGGTGTAGA, the sensor-assay potency score (higher = more potent) was 0.13. TTTCACATCGAACCGCAGGAGG gave a sensor-assay potency score (higher = more potent) of -1.16. Sequence TACTCGACACTGTCCGAGCAGC returned a sensor-assay potency score (higher = more potent) of -1.08.

Regarding TAGGGTAACAGGAGAACTGGAA, the sensor-assay potency score (higher = more potent) amounted to 0.345. TTAGGGTAACAGGAGAACTGGA showed a sensor-assay potency score (higher = more potent) of -0.956. On to TAACAGGAGAACTGGAACCTGT, for which the sensor-assay potency score (higher = more potent) was -1.05.

The target in a further experiment is MACROD1. Described as above. Conditions: shRNA.
Sequence TGCTTGTCCTTTTTATACCTGG had a sensor-assay potency score (higher = more potent) of -0.621. AAGGATTTCGCCTCCTTCCAGT gave a sensor-assay potency score (higher = more potent) of -0.552. Sequence TTACAGCTCTGCAGGGTCCGGC returned a sensor-assay potency score (higher = more potent) of -1.02. Turning to TTTCTCATTGAGCTGCTTGTCC, the sensor-assay potency score (higher = more potent) was -0.192. TCCAGCTTGGTGATGTCGCTGC yielded a sensor-assay potency score (higher = more potent) of -0.0855. The sequence TTCAGCCTGACAAAGTCCTTGC showed a sensor-assay potency score (higher = more potent) of 0.08. TTTCGCCTCCTTCCAGTCGGTG came in with a sensor-assay potency score (higher = more potent) of -1.53. Consider AACACGCAGATGATCAGCCGGT, for which the sensor-assay potency score (higher = more potent) was -0.183.
